Test results as given in PubChem BioAssay AID434959 (Broad Institute, 2010).
Out of some 30,000 compounds screened, about 110 (0.37%) were called active. The full list was thinned out, with actives kept by preference. Values without a mark were called inactive.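 Rule for the calls: active = delta delta Cp rounded down to an integer at or above 3, about 3 SD of DMSO wells; inactive = the rest.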

Test: YB-1 transcript reduction by qRT-PCR – cell-based, fluorescence, primary screen (AID 434959);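 note: higher means less YB-1 transcript or more CDIP transcript relative to DMSO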
Conditions: U2OS, qRT-PCR YB-1 vs CDIP delta delta Cp, 16 h; active compounds read high; zero = DMSO, each unit about twofold

SMILES | delta Cp (YB-1 minus CDIP)
Cc1ccoc1CC[N+](C)(C)C | -0.0929
COc1ccc(S(=O)(=O)Nc2cccc3c2O[C@@H](CN(C)C(=O)Nc2ccccc2)[C@@H](C)CN([C@@H](C)CO)C3=O)cc1 | -0.0223
Cc1ccc(CN(C)C[C@@H]2OCc3cnnn3CCCC(=O)N([C@@H](C)CO)C[C@H]2C)cc1 | -0.0292
Cc1ccc(-c2cn3c4c(sc3n2)CCCC4)cc1 | 0.773
CCCN(C)C[C@@H]1OCCCC[C@@H](C)Oc2ccc(NC(=O)CCCN(C)C)cc2C(=O)N([C@H](C)CO)C[C@@H]1C | -0.0474
C[C@@H]1CN([C@@H](C)CO)C(=O)CCCn2cc(nn2)CO[C@H]1CN(C)Cc1cccc2c1OCCCO2 | -0.151
C[C@H]1CN([C@@H](C)CO)C(=O)c2cc(NC(=O)NC3CCCCC3)ccc2O[C@@H]1CN(C)S(=O)(=O)c1cccs1 | 0.092
COc1ccc(CN(C)C[C@@H]2Oc3ccc(NS(=O)(=O)c4cn(C)cn4)cc3C(=O)N([C@@H](C)CO)C[C@@H]2C)cc1 | -0.246
Cc1ccc(S(=O)(=O)Nc2ccc3c(c2)C(=O)N([C@H](C)CO)C[C@H](C)[C@H](CN(C)S(=O)(=O)c2ccc(F)cc2)O3)cc1 | 0.151
Cc1noc(C)c1S(=O)(=O)Nc1ccc2c(c1)CC(=O)N([C@H](C)CO)C[C@@H](C)[C@@H](CN(C)Cc1ccncc1)O2 | -0.237
COc1ccc(NC(=O)Nc2ccc3c(c2)CC(=O)N([C@@H](C)CO)C[C@@H](C)[C@@H](CN(C)Cc2ccc(Cl)c(Cl)c2)O3)cc1 | 0.191
COC(=O)[C@]1(Cc2ccccc2CN=[N+]=[N-])N=C(c2ccc(OCCCO)cc2)O[C@@H]1c1ccccc1CN=[N+]=[N-] | 0.139
COc1ccc(S(=O)(=O)Nc2ccc3c(c2)CC(=O)N([C@H](C)CO)C[C@H](C)[C@H](CN(C)C(=O)Nc2ccccc2)O3)cc1 | 0.185
N#C/C(=C\c1ccc(O)c(O)c1)C(N)=O | -0.313
Cc1ccc(-n2c(C)nc3sc4c(c3c2=O)CCC4)cc1 | 5.31 (active)
C[C@@H]1CN([C@H](C)CO)C(=O)c2cc(NC(=O)CCCN(C)C)ccc2O[C@H]1CN(C)S(=O)(=O)c1ccc(Cl)cc1 | -0.394
C[C@H](CO)N1C[C@H](C)[C@H](CN(C)CC2CC2)Oc2ccc(NS(=O)(=O)c3ccccc3)cc2CC1=O | -0.128
C[C@H](CO)N1C[C@H](C)[C@H](CN(C)Cc2ccc(-c3ccccc3)cc2)Oc2ccc(NC(=O)Nc3ccc(F)cc3)cc2CC1=O | -0.469
C[C@H]1CN([C@@H](C)CO)C(=O)c2cc(NC(=O)Cc3cn(C)c4ccccc34)ccc2O[C@H]1CN(C)CC1CCCCC1 | -0.873
C[C@H]1CN([C@@H](C)CO)C(=O)c2cccc(NC(=O)NC3CCCCC3)c2O[C@H]1CN(C)CC1CCCCC1 | -0.236
Cc1noc(C)c1S(=O)(=O)Nc1ccc2c(c1)C(=O)N([C@@H](C)CO)C[C@H](C)[C@H](CN(C)Cc1ccc(C(=O)Nc3ccccc3N)cc1)O2 | -0.223
C[C@@H]1CCCCO[C@@H](CN(C)S(=O)(=O)c2cccs2)[C@@H](C)CN([C@H](C)CO)C(=O)c2cc(NC(=O)Nc3ccc(F)cc3)ccc2O1 | -0.356

SMILES | delta Cp (YB-1 minus CDIP)
O=C(NO)c1ccc(C(=O)N/N=C/c2ccc(Br)cc2)cc1 | -0.432
COc1ccc(OC)c(CCCc2cc(OC)ccc2OC)c1 | 10.3 (active)
Cc1ccc(S(=O)(=O)N(C)C[C@H]2Oc3c(NC(=O)c4ccc(-c5nccs5)cc4)cccc3C(=O)N([C@H](C)CO)C[C@H]2C)cc1 | -0.182
Cc1cc(C(=O)Nc2cccc3c2O[C@@H](CN(C)Cc2ccc(C(=O)O)cc2)[C@H](C)CN([C@@H](C)CO)C3=O)n(C)n1 | -0.416
COc1cc(OC)c(/C=N/NC(=O)CCCCCCC(=O)Nc2ccccc2O)c(OC)c1 | -0.14
O=C1O[C@@H](c2ccccc2)[C@@H](c2ccccc2)N2[C@@H](c3ccccc3OCCO)[C@]3(C(=O)Nc4ccc(C#CC5(O)CCCCCC5)cc43)[C@@H](C(=O)N3CCN(c4ncccn4)CC3)[C@H]12 | -0.244
COC(=O)C1=C(C)NC2=C(C(=O)CC(C)(C)C2)C1c1ccncc1 (centres undefined) | -0.233
Cc1ccc(S(=O)(=O)N(C)C[C@@H]2Oc3ccc(NC(=O)NC4CCCCC4)cc3C(=O)N([C@@H](C)CO)C[C@H]2C)cc1 | 0.362
C[C@H]1CN([C@@H](C)CO)C(=O)Cc2cc(NS(C)(=O)=O)ccc2O[C@@H]1CN(C)S(=O)(=O)c1ccc(Cl)cc1 | 0.259
Cc1ccc(/C=N/NC(=O)CCCCCCC(=O)O)o1 | -0.127
C[C@@H]1CN([C@H](C)CO)C(=O)c2cc(N(C)C)ccc2O[C@@H]1CN(C)S(C)(=O)=O | -0.194
Cc1noc(C)c1NC(=O)Nc1ccc2c(c1)C(=O)N([C@H](C)CO)C[C@H](C)[C@H](CN(C)Cc1ccncc1)OCCCC[C@@H](C)O2 | -0.384
C[C@H](CO)N1C[C@H](C)[C@@H](CN(C)Cc2ccc(Cl)c(Cl)c2)Oc2c(NC(=O)C3CCCCC3)cccc2C1=O | -0.923
O=C(O)CCC(=O)N(Cc1ccccc1)Cc1cn(-c2ccccc2)nc1-c1cccnc1 | -0.539
C[C@H](CO)N1C[C@H](C)[C@@H](CN(C)S(=O)(=O)c2ccccc2)Oc2c(NS(=O)(=O)c3cn(C)cn3)cccc2C1=O | 0.133
C[C@@H]1CN([C@H](C)CO)C(=O)c2cc(NC(=O)Nc3ccc4c(c3)OCO4)ccc2O[C@H]1CN(C)Cc1ccc(-c2ccccc2)cc1 | 0.369
C[C@@H]1CN([C@H](C)CO)C(=O)c2cccc(NC(=O)C3CCCCC3)c2O[C@@H]1CN(C)C(=O)NC1CCCCC1 | 0.413
COc1ccc(NC(=O)Nc2cccc3c2O[C@H](CN(C)Cc2ccncc2)[C@@H](C)CN([C@@H](C)CO)C3=O)cc1 | -0.239
C[C@H](CO)N1C[C@H](C)[C@H](CN(C)C(=O)NC2CCCCC2)Oc2c(NC(=O)c3nc4ccccc4s3)cccc2C1=O | 0.116
COC(=O)C1=C(N)Oc2cc(C)oc(=O)c2C1c1cccnc1 (centres undefined) | -0.311
COc1ccc(NC(=O)O[C@H](c2ccc(OCCO)cc2)[C@@H](CCO)OC)cc1 | -1.3
C[C@@H]1CCCCO[C@H](CN(C)C(=O)c2ccccc2)[C@@H](C)CN([C@H](C)CO)C(=O)c2cc(NC(=O)Nc3cccc4ccccc34)ccc2O1 | -0.0616

SMILES | delta Cp (YB-1 minus CDIP)
Cc1noc(C)c1NC(=O)N(C)C[C@@H]1Oc2ccc(NC(=O)Nc3ccc4c(c3)OCO4)cc2C(=O)N([C@H](C)CO)C[C@H]1C | -0.0859
Cc1ccc(-c2c[n+](=O)c3c(n2[O-])CCC3)cc1 | -0.134
C[C@@H]1CN([C@H](C)CO)C(=O)c2cc(NC(=O)Cc3ccccc3)ccc2O[C@@H]1CN(C)CC1CCCCC1 | -0.0442
COC(=O)[C@@]1(CCS(=O)(=O)c2ccccc2)N=C(c2ccc(OCCCO)cc2)O[C@H]1c1ccccc1N=[N+]=[N-] | -0.253
COc1cc(CCC(=O)O)oc(=O)c1 | 0.941
COc1ccc(CN(C)C[C@H]2Oc3c(NC(=O)C4CC4)cccc3C(=O)N([C@@H](C)CO)C[C@H]2C)cc1 | -0.0719
Cc1noc(C)c1NC(=O)Nc1ccc2c(c1)CC(=O)N([C@@H](C)CO)C[C@@H](C)[C@@H](CN(C)C(=O)NC(C)C)O2 | 0.0713
C[C@@H]1CCCCO[C@H](CN(C)Cc2ccccc2)[C@@H](C)CN([C@H](C)CO)C(=O)c2cc(NS(C)(=O)=O)ccc2O1 | -0.038
C[C@H](CO)N1C[C@H](C)[C@H](CN(C)C(=O)Nc2ccc(C(F)(F)F)cc2)Oc2ccc(N(C)C)cc2CC1=O | 0.00881
CN1C(=O)C(Cc2ccccc2)(Cc2ccccc2)c2ccccc21 | -0.307
C[C@H]1CN([C@@H](C)CO)C(=O)Cc2cc(NC(=O)Cc3ccccc3)ccc2O[C@H]1CN(C)S(=O)(=O)c1ccc(Cl)cc1 | -0.43
O=C(N/N=C/c1ccc(Oc2ccccc2)cc1)c1ccccn1 | -0.417
C[C@H]1CN([C@@H](C)CO)C(=O)c2cc(NC(=O)C3CCCCC3)ccc2O[C@H]1CN(C)S(=O)(=O)c1cn(C)cn1 | -0.0642
C[C@@H]1CN([C@H](C)CO)C(=O)c2cc(NS(=O)(=O)c3ccccc3)ccc2O[C@H]1CN(C)S(=O)(=O)c1cccs1 | 0.37
Cc1noc(C)c1S(=O)(=O)Nc1ccc2c(c1)CC(=O)N([C@@H](C)CO)C[C@H](C)[C@H](CN(C)C(=O)Nc1cccc3ccccc13)O2 | -0.29
C[C@H](CO)N1C[C@H](C)[C@@H](CN(C)Cc2ccc(C(F)(F)F)cc2)Oc2ccc(NC(=O)CCC(F)(F)F)cc2C1=O | -0.124
C[C@@H]1CN([C@@H](C)CO)C(=O)c2cc(N(C)C)ccc2O[C@H]1CN(C)Cc1ccc(C(F)(F)F)cc1 | -0.101
Cc1noc(C)c1S(=O)(=O)Nc1ccc2c(c1)C(=O)N([C@@H](C)CO)C[C@H](C)[C@H](CN(C)C(=O)Nc1ccc(C(F)(F)F)cc1)O2 | -0.372
O=C(/C=C/c1ccccc1)c1ccc(O[C@@H]2O[C@H](CO)[C@@H](O)[C@H](O)[C@H]2O)cc1O | 0.0338
C[C@H]1CN([C@@H](C)CO)C(=O)c2cc(NC(=O)CCC(F)(F)F)ccc2O[C@H]1CN(C)Cc1ccc(C(=O)O)cc1 | -0.0494
